Assay [1] in a line: resazurin metabolic signal in HepG2 cells – cell-based, resazurin fluorescence, 24 h, PK04 Diversity Set, profiling panel (AID 1172). Note: test concentration not given here. To be noted: HepG2 viability, higher = more signal. On the technique in general: Alamar Blue is a resazurin reagent that responds to reducing activity.
A short description of assay [2]: budding yeast growth changes without added modifier – OD600, strain BY4716, 24 h, basal condition, primary screen (AID 1173). To be noted: S. cerevisiae BY4716 growth, OD600, 24 h; higher = more signal, called active from +8 up or from −8 down.
A short description of assay [3]: viability profiling in MM1S myeloma cells – cell-based, resazurin fluorescence, basal, 24 h, PK04 Diversity Set, profiling panel (AID 1174).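 Note: MM1S multiple myeloma cell line; test concentration not given here.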 To be noted: higher = more signal, called active from +8 up or from −8 down.
Assay [4] deals with Dihydroorotate dehydrogenase (quinone), mitochondrial (Plasmodium falciparum (isolate 3D7)) (UniProt Q08210). Put plainly: inhibition of P. falciparum DHODH – biochemical, C-terminal His tag, absorbance 600 nm, primary screen (AID 1175).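 Note: recombinant parasite enzyme with a five histidine tag at its C terminus; test concentration not given here.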 To be noted: PfDHODH enzyme, DCIP absorbance 600 nm; higher = more signal, called active from +8 up or from −8 down.
Dihydroorotate dehydrogenase (quinone), mitochondrial (Plasmodium falciparum (isolate 3D7)), sequence (Q08210 whole entry, looked up): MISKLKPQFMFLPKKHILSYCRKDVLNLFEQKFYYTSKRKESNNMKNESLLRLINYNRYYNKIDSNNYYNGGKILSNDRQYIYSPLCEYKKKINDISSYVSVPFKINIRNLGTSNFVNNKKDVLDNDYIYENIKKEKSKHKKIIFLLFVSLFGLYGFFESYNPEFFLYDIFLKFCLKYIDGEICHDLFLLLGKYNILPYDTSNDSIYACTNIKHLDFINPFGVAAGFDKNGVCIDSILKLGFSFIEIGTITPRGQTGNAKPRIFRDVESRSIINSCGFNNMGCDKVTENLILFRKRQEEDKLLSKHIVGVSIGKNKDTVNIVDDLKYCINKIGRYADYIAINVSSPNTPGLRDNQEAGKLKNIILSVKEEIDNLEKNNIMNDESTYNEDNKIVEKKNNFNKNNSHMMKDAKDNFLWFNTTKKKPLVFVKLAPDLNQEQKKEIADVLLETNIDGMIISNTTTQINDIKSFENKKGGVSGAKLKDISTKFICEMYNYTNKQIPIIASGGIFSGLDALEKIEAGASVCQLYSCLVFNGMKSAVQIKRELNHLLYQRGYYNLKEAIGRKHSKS
Assay [5] can be described thus: inhibition of PAO1 biofilm formation – strain PAO1, LB-PBS medium, absorbance 600 nm, primary screen (AID 1176). Note: test concentration not given here. To be noted: P. aeruginosa PAO1 growth/biofilm, A600, 12 h; higher = more signal.
A short description of assay [6]: growth modulation of vineyard yeast isolate – strain RM11-1a, OD600, basal, 24 h, primary screen (AID 1177).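 Note: cultures grown under basal conditions with no added stressor; test concentration not given here.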 To be noted: S. cerevisiae RM11-1a growth, OD600, 24 h; higher = more signal, called active from +8 up or from −8 down.
The nature of assay [7]: growth of efflux-deficient E. coli DRC39 – strain DRC39, OD650, 24 h, E. coli filamentation inducers, primary screen (AID 1178).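 Note: growth measured as culture turbidity by optical density at 650 nm; test concentration not given here.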 To be noted: E. coli DRC39 acrAB, higher = more signal, called active from +8 up or from −8 down.
The nature of assay [8]: growth of efflux-deficient E. coli DRC39 – strain DRC39, OD650, 48 h, E. coli filamentation inducers, primary screen (AID 1179).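 Note: screen aims at cell division blockers that make cells filament.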 To be noted: E. coli DRC39 delta-acrAB growth, higher = more signal, called active from +8 up or from −8 down.
Assay [9] can be described thus: viability profiling in RPMI8226 myeloma cells – cell-based, resazurin fluorescence, basal, 24 h, PK04 Diversity Set, profiling panel (AID 1180).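 Note: RPMI8826 multiple myeloma cell line at 5000 cells per well; test concentration not given here.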 To be noted: higher = more signal.
Assay [10] has as its target E3 ubiquitin-protein ligase XIAP (Homo sapiens) (UniProt P98170). Put plainly: small molecules binding XIAP protein – biophysical, small-molecule microarray, fluorescence 635 nm, primary screen (AID 1181).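 Note: score merges 667 nm emission and signal to noise over triplicate slides.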 To be noted: higher = more signal.

The structures appear in SMILES notation. Active and inactive are the calls of the source. Unless noted, the rule behind the calls is not given here.

E3 ubiquitin-protein ligase XIAP (Homo sapiens), sequence (P98170 whole entry, looked up): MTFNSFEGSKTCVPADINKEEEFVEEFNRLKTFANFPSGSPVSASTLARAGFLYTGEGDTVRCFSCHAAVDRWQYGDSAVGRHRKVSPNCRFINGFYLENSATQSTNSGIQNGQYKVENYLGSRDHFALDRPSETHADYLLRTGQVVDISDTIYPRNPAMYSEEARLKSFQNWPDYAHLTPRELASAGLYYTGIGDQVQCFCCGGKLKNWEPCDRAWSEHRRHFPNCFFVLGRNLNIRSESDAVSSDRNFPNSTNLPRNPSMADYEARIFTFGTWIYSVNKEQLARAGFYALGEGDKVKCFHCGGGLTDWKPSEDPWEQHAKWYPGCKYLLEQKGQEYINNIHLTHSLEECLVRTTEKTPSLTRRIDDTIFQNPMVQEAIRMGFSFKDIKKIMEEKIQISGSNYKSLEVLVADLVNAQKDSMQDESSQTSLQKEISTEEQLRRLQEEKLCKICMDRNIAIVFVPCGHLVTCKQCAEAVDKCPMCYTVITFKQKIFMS

Turning to `COCCOC(=O)N1C(=O)[C@@]2(c3cc(C#CC4=CCCCC4)ccc31)[C@H](c1ccc(OCCO)cc1)N1[C@H](c3ccccc3)[C@H](c3ccccc3)OC(=O)[C@H]1[C@@H]2C(=O)NC[C@H](O)c1ccccc1`, the z-score is 0.334 in [1]; 2.36 (inactive) in [2]; -0.363 (inactive) in assay [3]; 3.6 (inactive) in [5]; 2.83 (inactive) in [6]; -0.441 (inactive) in assay [7]. Further, the z-score in assay [8] was -0.16 (inactive); in [9] it was -0.48. For the same compound, the values for the composite z-score in [4] and in assay [10] were 0.184 (inactive) and -0.12, respectively.

As for `CCOC(=O)c1ccc(NC(=O)O[C@H]2[C@H](OC(=O)Nc3ccc4c(c3)OCO4)[C@@H](OC(=O)Nc3ccc4c(c3)OCO4)[C@@H](OC)O[C@@H]2CO)cc1`, the z-score was -0.741 in assay [1]; 1.1 (inactive) in assay [2]; -0.849 (inactive) in [3]; 2.08 (inactive) in assay [5]; 2.29 (inactive) in assay [6]; 1.04 (inactive) in [7]. Also, the z-score was -0.0515 (inactive) in assay [8] and -0.836 in assay [9]. The composite z-score in assay [4] is 0.0737 (inactive); in assay [10], 0.519.

For the compound `CO[C@H]1O[C@H](CO)[C@@H](OC(=O)Nc2ccc3c(c2)OCO3)[C@H](OC(=O)c2cc3ccccc3[nH]2)[C@H]1OC(=O)c1cc2ccccc2[nH]1`, the z-score was -2.92 in assay [1]; -0.237 (inactive) in assay [2]; -3.48 (inactive) in [3]; 0.69 (inactive) in assay [5]; -0.81 (inactive) in [6]; 0.387 (inactive) in assay [7]. For the same compound, the z-score is 1.42 (inactive) in assay [8] and -3.84 in assay [9]. Besides, the composite z-score was -1.53 (inactive) in assay [4] and 0.151 in [10].

As for `[N-]=[N+]=Nc1ccccc1C[C@]1(C(N)=O)N=C(c2ccc(OCCCO)cc2)O[C@H]1c1ccccc1N=[N+]=[N-]`, the z-score in [1] was -0.0314; in assay [2], -2.88 (inactive); in [3], -1.55 (inactive); in assay [5], -0.193 (inactive); in assay [6], -0.315 (inactive); in [7] it was 0.892 (inactive). In addition, the z-score was -0.142 (inactive) in [8] and -1.64 in [9]. For the same compound, the composite z-score in [4] was -0.398 (inactive); in assay [10], -0.248.

Take `COc1ccc([Si](C)(C)[C@@H]2[C@@H](CC(=O)N3Cc4ccccc4C[C@H]3CO)O[C@]3(C(=O)N(C)c4ccccc43)[C@H]2C)cc1`: the z-score in assay [1] was -1.35; in assay [2], -2.33 (inactive); in assay [3], -2.97 (inactive); in assay [5] it was 1.81 (inactive); in assay [6], 1.87 (inactive); in assay [7], 1.21 (inactive). Also, the z-score is 0.403 (inactive) in [8] and -4.65 in assay [9]. Besides, the composite z-score in [4] is 0.0586 (inactive); in assay [10] it was -0.0095.

Turning to `C=C[C@@H](OC)[C@H](OC(=O)Nc1ccc(SC)cc1)c1ccc(O)c(F)c1`, the z-score in assay [1] was -0.626; in assay [2], -2.65 (inactive); in assay [3], -0.807 (inactive); in assay [5], 1.22 (inactive); in assay [6], 1.95 (inactive); in assay [7] it was -0.881 (inactive). The z-score in [8] was -1.19 (inactive); in assay [9], -0.649. The composite z-score was 0.592 (inactive) in assay [4] and -0.117 in assay [10].

On to `C=CCOC(=O)[C@H]1[C@@H]2C(=O)O[C@@H](c3ccccc3)[C@@H](c3ccccc3)N2[C@@H](c2ccc(OCCOC(=O)[C@H]3C[C@H]4C(=O)N[C@@H](CC(C)C)C(=O)N4[C@H]3c3cccc(OCCO)c3)cc2)[C@]12C(=O)Nc1ccc(I)cc12`, for which the z-score in [1] was -0.054; in assay [2], 1.9 (inactive); in assay [3], -0.414 (inactive); in assay [5] it was 2.9 (inactive); in assay [6] it was 0.447 (inactive); in [7], -0.0744 (inactive). The z-score in assay [8] is -0.62 (inactive); in assay [9], -0.385. Besides, the composite z-score in [4] is 0.124 (inactive); in assay [10], -0.0174.

As for `COc1cc2c(cc1OC)CN(C(=O)[C@@H]1[C@H]3C(=O)O[C@H](c4ccccc4)[C@H](c4ccccc4)N3[C@H](c3ccc(OCCO)cc3)[C@@]13C(=O)Nc1ccc(C#CC4(O)CCCCCC4)cc13)CC2`, the z-score in assay [1] is 0.61; in assay [2], -0.257 (inactive); in [3], 0.341 (inactive); in assay [5], 4.2 (inactive); in assay [6], 2.82 (inactive); in [7], 0.312 (inactive). Besides, the z-score in assay [8] is 0.854 (inactive); in assay [9], -0.221. Besides, the composite z-score in [4] was -1.3 (inactive); in [10], -0.0382.

In the case of `[N-]=[N+]=NCc1ccccc1C[C@@]1(C(=O)NCc2ccccc2)N=C(c2ccc(OCCCO)cc2)O[C@@H]1c1ccccc1N=[N+]=[N-]`, the z-score in assay [1] was 0.279; in assay [2], 0.85 (inactive); in assay [3], -0.806 (inactive); in [5], 1.39 (inactive); in assay [6], 1.49 (inactive); in assay [7] it was 0.423 (inactive). For the same compound, the z-score was -0.335 (inactive) in assay [8] and -0.686 in [9]. In addition, the composite z-score in assay [4] was 0.805 (inactive); in assay [10] it was -0.11.

For the compound `CCCC[C@@H](O)C1=C(COc2ccccc2)C[C@H]2C(=O)N(C)C(=O)[C@H]2[C@H]1CO`, the z-score in assay [1] is -0.0624; in assay [2], -3.78 (inactive); in assay [3], 0.147 (inactive); in [5] it was 0.613 (inactive); in assay [6], -3.3 (inactive); in assay [7] it was 1.6 (inactive). For the same compound, the z-score in assay [8] is 1.41 (inactive); in [9] it was 0.296. Besides, the composite z-score in [4] is -1.85 (inactive); in assay [10], -0.127.

As to `CC(C)N1C(=O)C[C@@](C(=O)NCCCN(C)C)(c2ccc([N+](=O)[O-])cc2)[C@H]1c1ccc(CO)cc1`, the z-score was 0.0314 in assay [1]; -0.67 (inactive) in assay [2]; -1.21 (inactive) in assay [3]; 0.745 (inactive) in assay [5]; -0.379 (inactive) in assay [6]; -0.328 (inactive) in assay [7]. Further, the z-score in [8] is -1.02 (inactive); in assay [9], -0.198. The figures for the composite z-score in assay [4] and in assay [10] were 0.352 (inactive) and -0.267, respectively.

For the compound `O=C1NC(=O)C2C1C=CC(C(O)c1ccco1)N2Nc1ccccn1` (stereo not given), the z-score was -1.32 in assay [1]; 0.461 (inactive) in [2]; -1.68 (inactive) in [3]; 0.956 (inactive) in assay [5]; 0.254 (inactive) in assay [6]; -0.457 (inactive) in assay [7]. In addition, the figures for the z-score in assay [8] and in assay [9] were -0.21 (inactive) and -1.09, respectively. The values for the composite z-score in assay [4] and in assay [10] were 0.257 (inactive) and -0.0342, respectively.

The record behind these values is PubChem BioAssay.
